According to PubChem BioAssay AID1259415 (National Center for Advancing Translational Sciences (NCATS), 2018):
About 18,000 (4.4%) of roughly 410,000 compounds were called active. Inconclusive results (about 7%) are left out. Only a selection was taken, and actives are over-represented in it overall. A number with no mark means an inactive call. Rule as the data show it: active = activity change below about -60%; inconclusive = no clear call, values can overlap the other calls; inactive = above about -39%.

Assay: qHTS Assay for inhibitors of the human cytomegalovirus (HCMV)
Conditions: HFF cells, HCMV-luciferase reporter, 72 h; at 57.5 µM; stronger effect = lower value
Summary of the method: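 Steps: HFFs plated, 16 h 37C; compounds added; HCMV-luciferase added to MOI 1 PFU/cell; 72 h 37C; OneGlo reagent, 5 min room temperature; luminescence read, normalized to controls.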
% is scaled to controls: 0 for no effect and ±100 for the full control effect.

Going from `COCCNS(=O)(=O)c1cc(-c2nn3c(C)nnc3c3ccccc23)ccc1C` to `COc1ccc(CCNc2ncnc3onc(-c4ccc(Cl)cc4)c23)c(OC)c1`, the activity change, negative = inhibition falls from 6.92% to 0.256%.

Compared with `Cc1cc(Cl)c(S(=O)(=O)N(C)C)cc1OCC(N)=O`, `Cc1cc(Cl)c(S(=O)(=O)NCCC(=O)O)cc1OCC(N)=O` is lower in activity change, negative = inhibition: 12.2% for the first, 8.87% for the second.

Going from `CC(C)CNC(=O)CC(c1ccccc1)c1c(O)ccc2ccccc12` (centres undefined) to `O=C(NCc1ccc2c(c1)CCN2C(=O)c1ccccc1)c1ccccc1`, the activity change, negative = inhibition falls from 16% to 13.7%.

Going from `O=C(/C=C/c1ccccc1)Nc1cc(-c2nc3cc(Cl)ccc3o2)ccc1Cl` to `O=C(COc1ccc(Cl)cc1)Nc1ccc(-c2nc3cc(Cl)ccc3o2)c(O)c1`, the activity change, negative = inhibition falls from 88.6% to 71.6%.

Compared with `CC(=O)N1CCCc2cc(S(=O)(=O)N3CCC(C(=O)NCc4ccc(F)cc4)CC3)ccc21`, `Cc1cccc(NC(=S)N2CCC(C(=O)c3ccc(F)cc3)CC2)c1` is higher in activity change, negative = inhibition: 7.04% for the first, 15% for the second.

First: O=C(COc1ccccc1)NCc1ccc2c(c1)CCN2C(=O)c1ccc(F)cc1
Second: CSc1ccc(CCNC(=O)c2cnn(-c3ccccc3)c2-n2cccc2)cc1
The activity change, negative = inhibition of the first is higher: -6.87% for the first, -13.5% for the second.

Going from `COc1ccc(C(=O)Nc2cccc(C(=O)OCc3cc(=O)n4c5c(sc4n3)CCCC5)c2)cc1` to `COC(=O)c1ccc(NC(=O)c2cccc3c2C(=O)N(C2CCCCC2)C3)cc1`, the activity change, negative = inhibition rises from -36% to 12.9%.

First: COc1ccc(OC)c(-n2nnc3c(sc4nc(C)c(Br)c(C)c43)c2=O)c1
Second: COc1ccc(C2CC(=O)N(Cc3ccccc3C)c3c2c(C)nn3-c2nc(C)cc(C)n2)c(OC)c1 (centres undefined)
The activity change, negative = inhibition of the first is higher: -8.62% for the first, -22.9% for the second.

First: O=C(Cc1ccc(NC(=O)C2CCCN(C(=O)C3CCCCC3)C2)cc1)Nc1cccc(C(=O)N2CCCCC2)c1 (centres undefined)
Second: O=C(Cn1cnc2ccccc2c1=O)Nc1cccc(S(=O)(=O)N2CCCCC2)c1
The activity change, negative = inhibition of the first is higher: 1.06% for the first, 0% for the second.

Going from `N#Cc1cccc(NC(=O)CN2CCCCCC2)c1` to `CCc1cccc(NC(=O)CN(C)S(=O)(=O)c2ccc3[nH]c4c(c3c2)CCCC4)c1`, the activity change, negative = inhibition rises from -11.3% to 3.8%.

Going from `COc1ccc(Nc2ncc3c(n2)CCN(C(=O)OC(C)(C)C)C3)cc1` to `Cc1ccc2c(c1)-c1c(cnn1CC(=O)Nc1ccccc1C#N)CO2`, the activity change, negative = inhibition falls from 12.2% to -27.6%.

Compared with `COC(=O)c1ccc(C)c(NC(=O)Cn2c(C)csc2=O)c1`, `CSc1ccccc1NC(=O)CN(C)CC(=O)Nc1ccc(Cl)cc1[N+](=O)[O-]` is lower in activity change, negative = inhibition: 0.424% for the first, -26.6% for the second.

Going from `CCn1cc(C(=O)N2CCN(c3cc(C)ccc3C)CC2)c(=O)c2cc(S(=O)(=O)N(C)C3CCCCC3)ccc21` to `CCc1ccccc1N1C(=O)CN(S(=O)(=O)CC)CC1(C)C(=O)NC1CCCCC1` (centres undefined), the activity change, negative = inhibition falls from 10.1% to 0%.

First: CC(OC(=O)c1c(F)cccc1F)C(=O)NCCC1=CCCCC1 (centres undefined)
Second: CC(=O)Nc1ccc(S(=O)(=O)N(C)CC(=O)NCCC2=CCCCC2)cc1
The activity change, negative = inhibition of the first is higher: 20.1% for the first, -7.2% for the second.

Going from `Fc1ccccc1-c1noc2nc(OCc3ccc(OC(F)F)cc3)ccc12` to `CCC(C)c1ccccc1NC(=O)CN(C)CC(=O)Nc1ccccc1SC` (centres undefined), the activity change, negative = inhibition falls from 7.83% to -37.9%.

Compared with `COc1ccc2c(c1)C(NS(=O)(=O)OCC(Cl)(Cl)Cl)CCC2` (centres undefined), `CCCc1cc(=O)[nH]c(SCC(=O)N2C(C)CCCC2C)n1` (centres undefined) is higher in activity change, negative = inhibition: -21% for the first, 24.9% for the second.

Going from `CC(C)Cn1c(N)c(C(=O)COC(=O)CN2C(=O)C3CC=CCC3C2=O)c(=O)n(C)c1=O` (centres undefined) to `CC1CCN(C2=NC(=O)/C(=C/c3cn[nH]c3-c3ccccc3)S2)CC1`, the activity change, negative = inhibition rises from -31.7% to -1.68%.

With `O=C1N=C(N2CCOCC2)CS1` the activity change, negative = inhibition was -12.8%.

For `Cc1cc(Cl)c(S(=O)(=O)Nc2ccc3c(c2)OCCO3)cc1OCC(N)=O`, the activity change, negative = inhibition was -65.5% (active).
In the case of `O=C(NCc1ccc2c(c1)CCN2C(=O)c1ccccc1)Nc1cc(F)ccc1F`, the activity change, negative = inhibition is reported as -84.8% (active).
With `COc1ccc(OC)c(Cc2cnc3nc(N)nc(N)c3c2C)c1` the activity change, negative = inhibition was -98.1% (active).
For `N#Cc1cccc(NC(=O)C2CCCN(C(=O)c3ccc(Cl)cc3)C2)c1` (centres undefined), the activity change, negative = inhibition was -66% (active).
With `Cc1cccc(NC(=S)NCc2ccc3[nH]c4c(c3c2)CCCC4)c1` the activity change, negative = inhibition was -72.9% (active).
With `S=C(NCCC1=CCCCC1)Nc1ccccc1` the activity change, negative = inhibition was -67% (active).
In the case of `CCCc1cc(=O)[nH]c(SCC(=O)c2c(N)n(CC(C)C)c(=O)n(C)c2=O)n1`, the activity change, negative = inhibition is reported as -60.6% (active).
In the case of `O=C1N=C(N2CCOCC2)S/C1=C\C=C/c1ccccc1`, the activity change, negative = inhibition is reported as -102% (active).
In the case of `CSc1ccccc1NC(=O)CN(C)CC(=O)Nc1cccc(Br)c1`, the activity change, negative = inhibition is reported as -99.6% (active).
